The inhibition is the relative decrease from the control value, in per cent.

Our source for the inhibition values is ChEMBL document CHEMBL1961873, “Compounds: GSK PKIS; Assays: Nanosyn kinase panel” (2012).

Experiment [1] addresses 5'-AMP-activated protein kinase catalytic subunit alpha-2 (Homo sapiens) (UniProt P54646). The note with it: at 1 µM.
The target in experiment [2] is T1, NUAK family SNF1-like kinase 1 (Homo sapiens) (UniProt O60285).
T1 sequence (whole entry): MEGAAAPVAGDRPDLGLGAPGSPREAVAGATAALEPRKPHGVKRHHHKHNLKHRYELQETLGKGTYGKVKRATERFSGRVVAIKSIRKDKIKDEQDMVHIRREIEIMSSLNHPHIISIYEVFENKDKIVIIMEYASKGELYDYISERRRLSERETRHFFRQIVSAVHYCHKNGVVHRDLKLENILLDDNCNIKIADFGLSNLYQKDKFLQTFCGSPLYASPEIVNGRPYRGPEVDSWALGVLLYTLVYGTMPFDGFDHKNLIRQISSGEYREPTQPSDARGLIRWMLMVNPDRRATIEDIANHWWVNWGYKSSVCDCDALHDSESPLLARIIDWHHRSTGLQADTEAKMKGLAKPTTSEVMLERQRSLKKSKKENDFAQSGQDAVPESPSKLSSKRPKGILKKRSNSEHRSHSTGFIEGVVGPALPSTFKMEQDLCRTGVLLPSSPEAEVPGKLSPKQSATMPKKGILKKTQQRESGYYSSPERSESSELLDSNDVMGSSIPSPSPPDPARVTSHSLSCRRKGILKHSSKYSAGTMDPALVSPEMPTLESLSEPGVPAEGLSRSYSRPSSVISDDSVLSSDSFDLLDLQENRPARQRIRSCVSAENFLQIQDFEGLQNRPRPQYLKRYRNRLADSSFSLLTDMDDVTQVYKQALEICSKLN
The note with it: at 0.1 µM.

The target of experiment [3] is T1, NUAK family SNF1-like kinase 1 (Homo sapiens). To be noted: at 1 µM.
The target of experiment [4] is T2, Serine/threonine-protein kinase BRSK1 (Homo sapiens) (UniProt Q8TDC3).
T2 sequence (whole entry): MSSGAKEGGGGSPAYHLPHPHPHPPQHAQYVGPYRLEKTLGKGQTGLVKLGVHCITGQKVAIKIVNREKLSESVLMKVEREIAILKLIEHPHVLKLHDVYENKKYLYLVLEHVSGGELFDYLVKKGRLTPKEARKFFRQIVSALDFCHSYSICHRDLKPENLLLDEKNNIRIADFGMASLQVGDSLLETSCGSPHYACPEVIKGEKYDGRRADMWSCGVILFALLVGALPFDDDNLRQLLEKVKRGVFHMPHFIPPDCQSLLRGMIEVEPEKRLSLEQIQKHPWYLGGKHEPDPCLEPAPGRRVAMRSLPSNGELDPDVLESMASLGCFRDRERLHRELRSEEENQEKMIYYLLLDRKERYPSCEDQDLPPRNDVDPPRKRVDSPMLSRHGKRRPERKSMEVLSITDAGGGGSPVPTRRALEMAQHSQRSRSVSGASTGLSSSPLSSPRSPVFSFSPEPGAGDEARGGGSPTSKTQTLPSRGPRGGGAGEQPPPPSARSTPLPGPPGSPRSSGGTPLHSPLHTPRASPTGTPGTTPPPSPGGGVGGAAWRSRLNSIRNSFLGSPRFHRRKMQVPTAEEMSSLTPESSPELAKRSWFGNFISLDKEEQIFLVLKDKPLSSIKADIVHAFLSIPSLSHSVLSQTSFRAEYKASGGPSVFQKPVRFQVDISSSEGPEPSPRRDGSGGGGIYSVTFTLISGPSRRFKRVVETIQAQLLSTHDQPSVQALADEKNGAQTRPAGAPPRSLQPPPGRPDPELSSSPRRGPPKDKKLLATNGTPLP
To be noted: at 0.1 µM.

For experiment [5], the target named is T2, Serine/threonine-protein kinase BRSK1 (Homo sapiens). The note with it: at 1 µM.
Experiment [6] has as its target T3, Serine/threonine-protein kinase BRSK2 (Homo sapiens) (UniProt Q8IWQ3).
T3 sequence (whole entry): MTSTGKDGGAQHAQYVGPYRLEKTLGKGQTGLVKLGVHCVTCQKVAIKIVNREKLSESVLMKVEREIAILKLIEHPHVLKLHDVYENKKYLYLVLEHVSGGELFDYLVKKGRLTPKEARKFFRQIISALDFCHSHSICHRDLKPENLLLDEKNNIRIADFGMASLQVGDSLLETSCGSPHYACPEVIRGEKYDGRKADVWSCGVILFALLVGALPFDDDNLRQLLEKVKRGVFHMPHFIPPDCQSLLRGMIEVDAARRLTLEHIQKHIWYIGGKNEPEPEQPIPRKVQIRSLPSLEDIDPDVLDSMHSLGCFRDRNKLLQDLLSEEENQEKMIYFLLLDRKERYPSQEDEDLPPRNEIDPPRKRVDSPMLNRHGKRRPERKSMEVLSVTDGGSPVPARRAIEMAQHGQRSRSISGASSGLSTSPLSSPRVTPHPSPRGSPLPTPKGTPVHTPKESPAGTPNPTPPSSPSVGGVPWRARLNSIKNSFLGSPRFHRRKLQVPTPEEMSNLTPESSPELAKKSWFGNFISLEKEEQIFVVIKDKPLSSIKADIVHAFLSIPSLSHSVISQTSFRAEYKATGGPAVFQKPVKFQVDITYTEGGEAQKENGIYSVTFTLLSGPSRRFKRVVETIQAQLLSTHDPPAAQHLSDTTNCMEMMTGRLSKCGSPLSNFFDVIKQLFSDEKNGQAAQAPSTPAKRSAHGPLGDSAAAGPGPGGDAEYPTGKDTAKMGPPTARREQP
The note with it: at 0.1 µM.

In experiment [7] the target is T3, Serine/threonine-protein kinase BRSK2 (Homo sapiens). To be noted: at 1 µM.
Experiment [8] has as its target Calcium/calmodulin-dependent protein kinase type 1D (Homo sapiens) (UniProt Q8IU85). The note with it: at 0.1 µM.
Experiment [9] shares this target. The note with it: at 1 µM.
In experiment [10] the target is Calcium/calmodulin-dependent protein kinase type II subunit alpha (Homo sapiens) (UniProt Q9UQM7). The note with it: at 0.1 µM.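 Also: reported values are averages (mean inhibition of CAMK2A).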
Sequence of Calcium/calmodulin-dependent protein kinase type II subunit alpha (Homo sapiens) (Q9UQM7 whole entry): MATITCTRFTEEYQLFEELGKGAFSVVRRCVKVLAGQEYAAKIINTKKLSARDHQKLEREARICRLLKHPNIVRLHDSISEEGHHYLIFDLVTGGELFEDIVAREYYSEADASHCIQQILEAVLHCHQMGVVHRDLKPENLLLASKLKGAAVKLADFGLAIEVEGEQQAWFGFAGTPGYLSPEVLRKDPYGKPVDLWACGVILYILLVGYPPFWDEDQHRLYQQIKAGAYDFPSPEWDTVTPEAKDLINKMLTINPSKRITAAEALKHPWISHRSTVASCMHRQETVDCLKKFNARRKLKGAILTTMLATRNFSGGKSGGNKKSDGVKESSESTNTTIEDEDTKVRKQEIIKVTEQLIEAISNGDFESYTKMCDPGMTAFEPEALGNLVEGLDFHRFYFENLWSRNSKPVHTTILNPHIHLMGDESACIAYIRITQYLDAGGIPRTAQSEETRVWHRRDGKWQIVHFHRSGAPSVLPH

Sequence of Calcium/calmodulin-dependent protein kinase type 1D (Homo sapiens) (Q8IU85 whole entry, looked up): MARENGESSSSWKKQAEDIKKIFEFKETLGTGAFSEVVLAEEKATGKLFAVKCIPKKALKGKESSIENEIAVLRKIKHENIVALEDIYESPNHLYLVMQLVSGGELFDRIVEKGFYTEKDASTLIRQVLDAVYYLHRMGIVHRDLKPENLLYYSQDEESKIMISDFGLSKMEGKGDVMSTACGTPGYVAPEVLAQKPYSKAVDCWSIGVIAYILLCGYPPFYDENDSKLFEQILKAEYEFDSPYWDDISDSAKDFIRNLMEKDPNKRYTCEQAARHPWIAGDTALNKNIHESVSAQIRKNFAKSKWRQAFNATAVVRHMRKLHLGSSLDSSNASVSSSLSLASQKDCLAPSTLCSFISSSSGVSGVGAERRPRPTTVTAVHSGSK
Sequence of 5'-AMP-activated protein kinase catalytic subunit alpha-2 (Homo sapiens) (P54646 whole entry, looked up): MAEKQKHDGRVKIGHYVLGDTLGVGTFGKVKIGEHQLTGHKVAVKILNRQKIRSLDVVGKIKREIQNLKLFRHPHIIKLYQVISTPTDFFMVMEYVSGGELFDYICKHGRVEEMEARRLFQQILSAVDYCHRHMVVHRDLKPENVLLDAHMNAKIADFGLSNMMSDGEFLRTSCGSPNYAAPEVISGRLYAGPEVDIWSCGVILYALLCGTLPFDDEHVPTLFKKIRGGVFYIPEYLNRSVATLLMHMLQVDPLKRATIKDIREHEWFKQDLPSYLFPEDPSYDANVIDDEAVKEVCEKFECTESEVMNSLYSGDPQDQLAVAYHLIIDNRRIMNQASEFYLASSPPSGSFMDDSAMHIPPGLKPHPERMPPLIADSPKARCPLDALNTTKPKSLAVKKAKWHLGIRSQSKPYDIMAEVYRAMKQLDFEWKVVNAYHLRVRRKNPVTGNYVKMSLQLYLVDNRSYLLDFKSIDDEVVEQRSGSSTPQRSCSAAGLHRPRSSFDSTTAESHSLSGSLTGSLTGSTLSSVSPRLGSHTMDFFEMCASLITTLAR

Consider `COc1cc(Nc2ncc(-c3ccccc3)o2)cc(OC)c1`, for which the inhibition is 8.23% in experiment [1]; 5.89% in experiment [2]; 32.7% in [3]; -1.27% in experiment [4]; 8.79% in experiment [5]; 2.68% in experiment [6]. Also, the inhibition is 7.23% in experiment [7], -0.33% in experiment [8], -0.66% in experiment [9] and 2.98% in [10].

Take `COc1ccc(Nc2ncc(-c3ccccc3)o2)cc1OC`: the inhibition in experiment [1] was determined as 14.5%; in [2], 18.2%; in experiment [3] it was 61.5%; in [4], 1.32%; in [5] it was 11.5%; in experiment [6], 0.9%. The inhibition in [7] was found to be 12.8%; in experiment [8], 0.37%; in experiment [9], 1.51%; in experiment [10], 1.79%.

On to `CC(C)c1ccc(-c2cc(-c3c[nH]nc3-c3ccccn3)ccn2)cc1`, for which the inhibition is 2.31% in experiment [1]; -1.39% in experiment [2]; 0.75% in experiment [3]; 0.75% in [4]; -0.92% in experiment [5]; 0.14% in experiment [6]. For the same compound, the inhibition in [7] is 0.33%; in experiment [8], -0.78%; in [9] it was 0.06%; in [10], -0.6%.

`O=C1Nc2ccccc2/C1=C1\CCc2cc(O)ccc21`: the inhibition in experiment [1] is 14.3%; in experiment [2], 16.2%; in [3] it was 60.8%; in experiment [4] it was 3.95%; in experiment [5], 16.9%; in experiment [6], 5.82%. For the same compound, the inhibition in experiment [7] amounted to 20.1%; in [8], 1.02%; in experiment [9], 3.43%; in experiment [10], 3.85%.

For `CCOc1ccc2c(-c3ccnc(Nc4cc(OC)cc(C(F)(F)F)c4)n3)cnn2n1`, the inhibition in experiment [1] worked out at 3.94%; in experiment [2], 4.52%; in experiment [3] it was 21.2%; in [4] it was 0.53%; in experiment [5] it was 5.51%; in experiment [6], 1.89%. In addition, the inhibition in experiment [7] is 6.6%; in experiment [8], 0.33%; in experiment [9], 2.28%; in experiment [10], -1.52%.

As for `COC(=O)Nc1nc2cc(Oc3ccc(NC(=O)Nc4ccccc4)cc3)ccc2[nH]1`, the inhibition is 0.9% in experiment [1]; -0.53% in experiment [2]; -0.72% in experiment [3]; -0.86% in experiment [4]; 0.34% in experiment [5]; 0.79% in [6]. Also, the inhibition is 2.06% in experiment [7], 0.99% in experiment [8], -1.18% in experiment [9] and 2.23% in [10].

Turning to `CS(=O)(=O)CCNCc1ccc(-c2ccc3ncnc(Nc4ccc(OCc5cccc(C(F)(F)F)c5)cc4)c3c2)o1`, the inhibition amounted to 3.3% in experiment [1]; 0.13% in experiment [2]; 6.75% in [3]; 4% in experiment [4]; 4.04% in [5]; 4.95% in experiment [6]. For the same compound, the inhibition in experiment [7] is 9.19%; in experiment [8], -0.93%; in [9] it was 0.88%; in experiment [10], 1.38%.

As for `COc1c(C(N)=O)cc(-c2ccc(Cl)cc2)cc1-c1ccc(S(N)(=O)=O)cc1`, the inhibition in experiment [1] is 3.24%; in experiment [2], 0.82%; in experiment [3], 1.1%; in [4], 3.28%; in [5], -0.57%; in experiment [6], -0.02%. Further, the inhibition stood at 1.59% in [7], 0.45% in [8], 3.09% in [9] and 3.01% in [10].

For the compound `FC(F)(F)CNc1nccc(-c2cnn3ncccc23)n1`, the inhibition in [1] was 2.02%; in experiment [2] it was 2.93%; in experiment [3] it was 1.68%; in [4], 1.54%; in [5], 4.3%; in experiment [6], 3.14%. Moreover, the inhibition in [7] turned out to be 5.75%; in experiment [8], 0.18%; in experiment [9] it was 0.52%; in [10], 0.49%.

Turning to `CS(=O)(=O)Nc1ccc(-c2ccc3c(NC(=O)C4CC4)n[nH]c3c2)cc1`, the inhibition in [1] was 40%; in [2] it was -6.19%; in [3] it was 2.46%; in experiment [4] it was 3.42%; in [5], 5.22%; in experiment [6] it was 2.03%. Further, the inhibition in experiment [7] amounted to 4.96%; in [8], 0.46%; in experiment [9], 1.58%; in experiment [10], 4.36%.

Regarding `O=C(O[C@H]1CN[C@H](C#Cc2cc3ncnc(Nc4ccc(OCc5cccc(F)c5)c(Cl)c4)c3s2)C1)N1CCOCC1`, the inhibition is 2.14% in experiment [1]; 0.4% in experiment [2]; 0.97% in experiment [3]; -0.35% in experiment [4]; 1.81% in experiment [5]; 2.06% in experiment [6]. Further, the inhibition in [7] is 3.32%; in [8] it was -0.02%; in experiment [9] it was -0.12%; in experiment [10], 2.9%.

On to `O=C(O[C@H]1CN[C@H](C#Cc2cc3ncnc(Nc4ccc5c(cnn5Cc5ccccc5)c4)c3s2)C1)N1CCOCC1`, for which the inhibition in [1] was 3.11%; in experiment [2], 3.37%; in [3], 4.34%; in experiment [4], 0.74%; in [5], 2.54%; in [6] it was 1.3%. Also, the inhibition is 3.58% in experiment [7], 0.26% in [8], 1.04% in experiment [9] and -0.77% in experiment [10].

On to `CN(C)CCNC(=O)Nc1ccc(N(C)c2ccnc(Nc3ccc(CS(C)(=O)=O)cc3)n2)cc1`, for which the inhibition in experiment [1] turned out to be 7.2%; in experiment [2] it was 14.5%; in [3], 57.9%; in experiment [4], 2.43%; in experiment [5], 5.89%; in experiment [6] it was 2.14%. The inhibition in experiment [7] turned out to be 4.34%; in [8], 0.53%; in [9], 1.18%; in experiment [10], 4.92%.

For `Cc1cc(O)cc(C)c1/C=C/c1cncc(C(=O)OC(C)(C)C)c1`, the inhibition amounted to 4.01% in experiment [1]; 1.92% in experiment [2]; 4.1% in experiment [3]; 0.6% in experiment [4]; 5.15% in experiment [5]; 2.26% in [6]. Also, the inhibition is 3.54% in experiment [7], -0.01% in experiment [8], 1.19% in experiment [9] and 1.37% in experiment [10].

As for `CS(=O)(=O)Nc1ccc(-c2cc(-c3ccccc3)cc(C(N)=O)c2N)cc1`, the inhibition in experiment [1] is 1.49%; in experiment [2], -2.25%; in [3] it was 1.62%; in experiment [4] it was -0.36%; in [5], -0.05%; in experiment [6], 0.92%. Moreover, the inhibition in experiment [7] is 2.21%; in experiment [8], -0.99%; in experiment [9] it was -0.47%; in experiment [10], -1.51%.

Regarding `CC1=C(C(=O)Nc2ccc3[nH]ncc3c2)C(c2ccc(F)cc2)N=C(c2ccc(C(F)(F)F)nc2)N1` (stereo not given), the inhibition is 4.16% in [1]; 2.72% in experiment [2]; -3.57% in experiment [3]; 1.01% in experiment [4]; 3.19% in [5]; 0.18% in experiment [6]. For the same compound, the inhibition in experiment [7] is 5.63%; in experiment [8], 0.25%; in experiment [9] it was 1.37%; in [10], 0.55%.
